For 65 compounds, inhibition results are on record in PubChem BioAssay AID1209 (Sanford-Burnham Center for Chemical Genomics, 2008).

The whole screen tested about 190,000 compounds, of which about 810 (0.43%) were called active. This excerpt belongs to a sample that is enriched for actives. Unmarked numbers belong to inactive results. Cut-off read from the data, not from the text of the source: active = inhibition above about 50%; inactive = the rest.

The target of the assay is Mannose-6-phosphate isomerase (Homo sapiens) (UniProt P34949). Description: MPI enzyme activity inhibition – biochemical, fluorescence intensity, coupled assay, primary screen (AID 1209).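 Note: plate controls were DMSO vehicle for no effect and wells lacking substrate for full effect.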 As to conditions: purified PMI enzyme, at 20 µM, stronger effect = higher value.
Sequence of Mannose-6-phosphate isomerase (Homo sapiens) (P34949 whole entry, looked up): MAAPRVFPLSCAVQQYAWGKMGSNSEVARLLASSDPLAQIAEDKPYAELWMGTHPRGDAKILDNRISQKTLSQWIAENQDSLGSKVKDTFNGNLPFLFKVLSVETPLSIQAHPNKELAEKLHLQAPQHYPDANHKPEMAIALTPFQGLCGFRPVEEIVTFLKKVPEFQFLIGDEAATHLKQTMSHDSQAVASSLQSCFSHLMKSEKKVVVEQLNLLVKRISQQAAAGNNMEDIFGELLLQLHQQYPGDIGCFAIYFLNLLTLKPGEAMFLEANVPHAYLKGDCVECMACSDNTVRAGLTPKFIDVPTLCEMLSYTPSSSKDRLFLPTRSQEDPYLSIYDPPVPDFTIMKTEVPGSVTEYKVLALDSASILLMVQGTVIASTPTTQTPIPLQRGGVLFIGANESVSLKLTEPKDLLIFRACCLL
The inhibition is the change of the read-out against control, counted positive when it falls. Turning to `CC(=O)N1CCc2cc(S(=O)(=O)CCC(=O)N3CCc4ccccc4C3)ccc21`, the inhibition is -7.9%.

Turning to `O=C(Cc1ccccc1)Nc1ccccc1C(=O)O`, the inhibition is -3%.

Turning to `Cc1ccc(C)n1-c1cccc(S(=O)(=O)N2CCOCC2)c1`, the inhibition was -13.2%.

As to `O=S(=O)(c1ccc(NC(=S)NCc2ccco2)cc1)N1CCCC1`, the inhibition is 8.9%.

As to `Cc1cccc(N2CC(O)(c3cccs3)[N+]3=C2CCCC3)c1` (stereo not given), the inhibition was -8.7%.

Take `COC(=O)Nc1ccc(S(=O)(=O)Nc2cnc3ccccc3n2)cc1`: the inhibition is -10.9%.

For `Cc1cccc(-n2ccnc2SCC(=O)N2CCCc3ccccc32)c1C`, the inhibition is 5.4%.

Regarding `O=C(NCc1cccs1)c1cccc(Nc2nc3ccc(Br)cc3[nH]2)c1`, the inhibition was 15.4%.

Consider `C=CCn1c(SCC(=O)c2cccs2)nnc1-c1cccc(OC)c1`, for which the inhibition was 11.5%.

Turning to `O=c1ccc2cc3c([nH]c4ccc(Br)cc43)oc-2c1O`, the inhibition is 70.2% (active).

Regarding `S=c1[nH]nc(-c2cccnc2)o1`, the inhibition was -18.4%.

With `CN(C)/C=C1\C(=O)N(c2ccc([N+](=O)[O-])cc2)N=C1c1ccccc1`, the inhibition was 24.5%.

Regarding `CC(NC(=O)C(=O)N/N=C\c1cccc([N+](=O)[O-])c1)c1ccccc1` (stereo not given), the inhibition was 10.5%.

For `COc1cc(CNn2c(C)n[nH]c2=S)cc(Cl)c1OCc1ccccc1`, the inhibition was 16.3%.

`CCN1C(=O)c2cccc3c(NC(=O)C(C)(C)C)ccc1c23`: the inhibition is 13.8%.

Turning to `Oc1c(/C=N/c2ncn[nH]2)ccc2ccccc12`, the inhibition is 14.9%.

`O=C(CCCn1cnc([N+](=O)[O-])n1)Nc1ccc(Cl)cc1Cl`: the inhibition is 8.7%.

Turning to `CCCNS(=O)(=O)c1ccc(OCC(=O)Nc2ccccc2F)cc1`, the inhibition was -1.4%.

As for `COc1ccc2c(c1)Cc1sc(NC(=O)c3ccccc3)nc1-2`, the inhibition is 3.2%.

As to `Cc1ccc(-c2nnc(-c3ccccc3)c(-c3ccccc3)n2)cc1`, the inhibition is 8.3%.

With `CCCCCNC(=O)c1ccc2c(=O)[nH]c3c(C(=O)NCC4CCCO4)sc(=S)n3c2c1` (stereo not given), the inhibition was 10.4%.

Regarding `C=CCNC(=S)Nc1ccc(Cl)c(S(=O)(=O)N2CCOCC2)c1`, the inhibition was -6.8%.

For the compound `COCCNC(=S)NCCc1ccc(Cl)cc1Cl`, the inhibition was -1.5%.

Turning to `CNc1nc2[nH]c(=O)c3c(c2s1)OC(N)=C(C#N)C3c1cccc(F)c1` (stereo not given), the inhibition was 39.7%.

For `CCOC(=O)c1c(C)oc2c1c(C=NC1CCS(=O)(=O)C1)c(O)c1ccccc12` (stereo not given), the inhibition is 76.1% (active).

With `Cc1ccc(CN(c2ccc(C(=O)NCc3cccnc3)cc2)S(C)(=O)=O)cc1`, the inhibition is -2.9%.

Consider `C[C@@H]1CN=C2N(CCNC(=O)CCC3CCCCC3)[C@H](Cc3ccc(O)cc3)CN21`, for which the inhibition was 85.3% (active).

As for `COc1ccc2c(c1)-c1nc(/N=C/c3ccccc3O)sc1CC2`, the inhibition was 70% (active).

Turning to `COC(=O)c1c(NC(=O)C2CC=CCC2C(=O)O)sc(C(N)=O)c1C` (stereo not given), the inhibition is 7.3%.

With `C[C@]12CC[C@@H]3c4cc(O)c(O)cc4CC[C@H]3[C@@H]1CC[C@@H]2O`, the inhibition is 51.8% (active).

`CC1=C/C(=N\OS(=O)(=O)c2ccccc2)C(C(C)C)=CC1=O`: the inhibition is 78.5% (active).

For `Cc1cc(C(=O)N2CCCC(C(=O)c3cccc4ccccc34)C2)nc(C)n1` (stereo not given), the inhibition is 6.1%.

Consider `COc1ccccc1NC(=O)c1ccc(NC(=O)COC(=O)C2CCCCC2)cc1`, for which the inhibition is 10.6%.

`O=C1CCC([N+](=O)[O-])C(c2ccccc2Cl)N1` (stereo not given): the inhibition is 2.8%.

For the compound `NC(=O)CSC1=Nc2ccccc2C2=NC(c3ccccc3)C(=O)N12` (stereo not given), the inhibition was -8.5%.

As to `C/C(=N/NC(=O)c1cc(O)c(O)c(O)c1)c1ccc([N+](=O)[O-])cc1`, the inhibition is 64.5% (active).

As to `CNC[C@H](O)c1ccc(O)c(O)c1`, the inhibition is 63.2% (active).

Regarding `CCn1cc(C2=NCCO2)c2ccccc21`, the inhibition is 0.2%.

In the case of `O=C(COc1ccccc1-c1ccccc1)N/N=C/c1ccc2ccccc2c1`, the inhibition was 8.9%.

As for `Cc1cc(C)nc(NC(=O)c2c(-c3c(Cl)cccc3Cl)noc2C)n1`, the inhibition was 9.1%.

As to `O=C(Nc1ccccc1)c1sccc1Oc1ccc([N+](=O)[O-])cc1F`, the inhibition is -6%.

With `CNC(=O)c1ccccc1F`, the inhibition is 6.4%.

Regarding `COc1ccc([N+](=O)[O-])cc1NC(=O)CCN1CCN(C)CC1`, the inhibition was -0.2%.

As for `COC(=O)C1=C(C)N(Cc2ccco2)C(=O)/C1=C\c1ccc([N+](=O)[O-])cc1`, the inhibition is -16.2%.

For `O=C(NC1CC1)c1sc2cc([N+](=O)[O-])ccc2c1Cl`, the inhibition is 1.4%.

For the compound `CCC(C)(C)NC(=O)C(OC(=O)c1ccco1)c1ccccc1OC` (stereo not given), the inhibition was 14.2%.

Regarding `COc1ccc(-n2c(COc3ccc(C)cc3)nnc2SCc2ccc(C#N)cc2)cc1`, the inhibition was 10.6%.

Consider `Nc1ccc2c(c1)OC1(CCCC1)O2`, for which the inhibition was 6.1%.

Take `O=C(Cc1ccc([N+](=O)[O-])cc1)Nc1cccc(C(F)(F)F)c1`: the inhibition is 23.4%.

Regarding `O=C(CC1C(=O)NC2CCCCC2N1C(=O)c1ccc(F)cc1)Nc1ccccc1` (stereo not given), the inhibition was 0.9%.

With `Cc1ccc(NC(=O)CN(C)C(=O)COc2cccc3cccnc23)cc1`, the inhibition was 73% (active).

For the compound `COCCCn1c(=NC(=O)c2ccc3c(c2)OCO3)c(C#N)cc2c(=O)n3cccc(C)c3nc21`, the inhibition was 1.8%.

Take `COCCN=c1scc(-c2cccs2)n1/N=C/c1ccc(O)c(O)c1O`: the inhibition is 68.4% (active).

For the compound `CN(Cc1ccccc1)C(=O)COC(=O)c1ccc(Cl)c(N)c1`, the inhibition is 9.3%.

As to `Clc1ccc(OCc2nnc(-c3ccccc3Br)o2)c(Cl)c1`, the inhibition was -0.9%.

As for `Cc1ccc(N2C(=O)[C@@H]3[C@H](C2=O)C2c4ccccc4C=CN2[C@@H]3C(=O)c2ccco2)c(C)c1` (stereo not given in full), the inhibition was -31.4%.

For the compound `COc1ccc2ccccc2c1C1CC(=O)N2CN(C)CSC2=C1C#N` (stereo not given), the inhibition is 54.3% (active).

On to `CC1=NOC(=O)/C1=C\c1ccc(-c2ccc(Cl)c(C(=O)O)c2)o1`, for which the inhibition was 66.6% (active).

Consider `Cc1ccsc1/C=C/C(=O)O`, for which the inhibition is -2.7%.

`COc1ccc(NC(=S)NCC2CCN(c3ccc(OC)cc3)C2)cc1` (stereo not given): the inhibition is 49.3%.

`O=C(Nc1cccc(S(=O)(=O)Nc2ccc(Cl)cc2)c1)c1ccc(Cl)nc1`: the inhibition was 15.9%.

With `O=c1c2c([nH]c3ccc(Br)cc13)CCCC2`, the inhibition is -15.1%.

As for `O=C(COc1ccccc1)NCC(=O)Nc1ccc(S(=O)(=O)NCc2ccco2)cc1`, the inhibition was 9.9%.

`Cc1cc(C(=O)N/N=C/c2ccc(O)c([N+](=O)[O-])c2)n[nH]1`: the inhibition was -7.3%.

On to `CN1C(=O)C(Cl)(Cl)C(=O)c2ccccc21`, for which the inhibition is 77.4% (active).
